Measured values published in PubChem BioAssay (NCATS).
Records with an inconclusive call do not appear. Activity calls are given as the source filed them. Calls come from the whole dose curve; as a rule, active = well fitted inhibition curve with a large enough effect; inconclusive = small, poorly fitted or top-dose-only effect; inactive = flat fitted curve, though single readings scatter.

Experiments:
[1] = test system: TAB109; assay: qHTS profiling for inhibitors of Plasmodium falciparum proliferation (AID 504749);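 note: 0% = DMSO vehicle and full inhibition = artemisinin control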; details: P. falciparum in erythrocytes, SYBR Green DNA, 72 h; series mostly up to 28.7 µM
Procedure, shortened: (§1)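 Each compound contacts P. falciparum-infected red blood cells for 72 h at 37 C; lysis buffer (Tris, EDTA, saponin, Triton X, SYBR Green I) is added and fluorescence measured next morning; values normalized to controls.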

[2] = test system: TAB113; assay: as above; details: P. falciparum in erythrocytes, SYBR Green DNA, 72 h; series mostly up to 28.7 µM
Procedure, shortened: as §1

[3] = test system: TAB165; assay: as above; details: P. falciparum in erythrocytes, SYBR Green DNA, 72 h; series mostly up to 28.7 µM
Procedure, shortened: as §1

[4] = test system: W2; assay: as above; details: P. falciparum in erythrocytes, SYBR Green DNA, 72 h; series mostly up to 28.7 µM
Procedure, shortened: as §1

[5] = test system: CRL-7250; assay: Cytotoxic Profiling of Annotated Libraries Using Quantitative High-Throughput Screening (AID 1296008); details: Five cell lines viability, CellTiter-Glo ATP luminescence, 48-72 h; stronger effect = lower value; for max response: % is set by controls: 0 for no effect and ±100 for the full control effect
Procedure, shortened: (§2)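 Cells exposed to compounds for 48 or 72 hr at 37 degrees Celsius. Viability read as ATP-coupled luminescence with CellTiter-Glo after 10 min at room temperature.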

[6] = test system: HEK293; assay: as above; details: Five cell lines viability, CellTiter-Glo ATP luminescence, 48-72 h; stronger effect = lower value
Procedure, shortened: as §2

[7] = test system: HaCat; assay: as above; details: Five cell lines viability, CellTiter-Glo ATP luminescence, 48-72 h; stronger effect = lower value
Procedure, shortened: as §2

[8] = test system: KB-3-1; assay: as above; details: Five cell lines viability, CellTiter-Glo ATP luminescence, 48-72 h, stronger effect = lower value
Procedure, shortened: as §2

[9] = test system: NIH3T3; assay: as above; details: Five cell lines viability, CellTiter-Glo ATP luminescence, 48-72 h; stronger effect = lower value
Procedure, shortened: as §2

[10] = test system: HACAT; assay: qHTS assay to identify novel small-molecules to repurpose for Merkel cell carcinoma treatment (AID 1296009); details: MCC and control cell lines, CellTiter-Glo viability, 72 h; at 44.8 µM (top of the series) unless noted
Procedure, shortened: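 Dose-response viability screen; 72 hr exposure at 37 degree celsius; CellTiter-Glo added, 10 min room temperature, luminescence read; RLUs scaled between no-cell and DMSO wells.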
Note: nearly all actives have a fitted effect of over 60% in size.

CCOC(=O)[C@H](CCc1ccccc1)N[C@@H](C)C(=O)N1CCC[C@H]1C(=O)O
inactive: Potency [1] | Potency [2] | Potency [3] | Potency [4] | max response [5] 2.02% | max response [6] -1.68% | outcome [7] | max response [8] 7.19% | outcome [9] | outcome [10]

NS(=O)(=O)c1ccc(NC(=O)CCC(=O)O)cc1
inactive: Potency [1] | Potency [2] | Potency [3] | Potency [4] | max response [5] -4.29% | max response [6] -0.661% | outcome [7] | max response [8] -4.48% | outcome [9] | outcome [10]

C=CCSCC1Nc2cc(Cl)c(S(N)(=O)=O)cc2S(=O)(=O)N1 (stereo not given)
inactive: Potency [1] | Potency [2] | Potency [3] | max response [5] -2.06% | max response [6] 2.45% | outcome [7] | max response [8] -3.75% | max response [9] 4.06% | outcome [10]

COc1ccccc1OCC(O)CO (stereo not given)
inactive: outcome [5] | max response [6] -2.29% | outcome [7] | max response [8] 4.34% | outcome [9] | outcome [10]

Cc1cccc(C(=O)O)c1O
inactive: Potency [1] | Potency [2] | Potency [3] | Potency [4] | max response [5] -0.667% | max response [6] -2.23% | outcome [7] | max response [8] 2.2% | outcome [9] | outcome [10]

Nc1ncnc2c1ncn2[C@@H]1O[C@H](COP(=O)(O)O)[C@@H](O)[C@H]1O
inactive: Potency [1] | Potency [2] | Potency [3] | Potency [4] | outcome [5] | outcome [6] | outcome [7] | max response [8] -9.67% | max response [9] 4.32% | outcome [10]

O=c1[nH]c(=O)c2ccccc2o1
inactive: Potency [1] | Potency [2] | Potency [3] | Potency [4] | outcome [5] | max response [6] 1.22% | outcome [7] | max response [8] -4.12% | max response [9] -16.8% | outcome [10]

CC(=O)N[C@@H](Cc1ccc(O)cc1)C(=O)O
inactive: Potency [1] | Potency [2] | Potency [3] | max response [5] -1.56% | max response [6] -2.21% | outcome [7] | max response [8] -4.16% | max response [9] -2.52% | outcome [10]

O=C(Cn1ccnc1[N+](=O)[O-])NCc1ccccc1
inactive: Potency [1] | Potency [2] | Potency [3] | Potency [4] | max response [5] 0.299% | max response [6] -3.43% | outcome [7] | max response [8] 0.421% | max response [9] 3.14% | outcome [10]

CN(C/C=C/C#CC(C)(C)C)Cc1cccc2ccccc12
inactive: Potency [1] | Potency [2] | Potency [3] | max response [5] -11.8% | max response [6] -4.51% | outcome [7] | max response [8] -0.279% | max response [9] 2.57% | outcome [10]

CCS(=O)(=O)CCn1c([N+](=O)[O-])cnc1C
inactive: Potency [1] | Potency [2] | Potency [3] | Potency [4] | outcome [5] | max response [6] 1.79% | outcome [7] | max response [8] -0.735% | max response [9] -2.73% | outcome [10]

CC1CC(OC(=O)c2ccccc2O)CC(C)(C)C1 (stereo not given)
inactive: Potency [1] | Potency [2] | Potency [3] | max response [5] -4.46% | outcome [6] | outcome [7] | max response [8] -9.15% | max response [9] -4.04% | outcome [10]

OCC(O)CS (stereo not given)
inactive: Potency [1] | Potency [2] | Potency [3] | max response [5] -11.9% | max response [6] 3.48% | outcome [7] | max response [8] 1.95% | max response [9] 0.523% | outcome [10]

C[C@H]1COc2c(C3(N)CC3)c(F)cc3c(=O)c(C(=O)O)cn1c23
inactive: Potency [1] | Potency [2] | Potency [3] | max response [5] 2.54% | max response [6] 4.33% | outcome [7] | max response [8] 14.4% | max response [9] 1.93% | outcome [10]

CCCCCCCC(=O)OCC(COC(=O)CCCCCCC)OC(=O)CCCCCCC
inactive: Potency [1] | Potency [2] | Potency [3] | max response [5] -3.96% | max response [6] 1.52% | outcome [7] | max response [8] -1.81% | max response [9] 4.46% | outcome [10]

FC(F)(F)C(Cl)Br (stereo not given)
inactive: Potency [1] | Potency [2] | Potency [3] | max response [5] 3.98% | max response [6] 0.482% | outcome [7] | max response [8] -3.43% | outcome [9] | outcome [10]

O=C(O)c1ccccc1OP(=O)(O)O
inactive: Potency [1] | Potency [2] | Potency [3] | Potency [4] | max response [5] 3.34% | max response [6] 2.49% | outcome [7] | max response [8] 12.4% | max response [9] 3.2% | outcome [10]

CCCCOC(=O)c1ccc(N)cc1
inactive: Potency [1] | Potency [2] | Potency [3] | outcome [5] | max response [6] 4.63% | outcome [7] | max response [8] 0.229% | max response [9] -6.66% | outcome [10]

CC(C)c1cc2c(cc1S(=O)(=O)O)[C@@]1(C)CCC[C@@](C)(C(=O)O)[C@@H]1CC2
inactive: Potency [1] | Potency [2] | Potency [3] | max response [5] -2.14% | max response [6] 0.927% | outcome [7] | max response [8] -7.82% | outcome [9] | outcome [10]

COCC(=O)Nc1c(I)c(C(=O)NCC(O)CO)c(I)c(C(=O)N(C)CC(O)CO)c1I (stereo not given)
inactive: max response [5] -2.09% | max response [6] -5.16% | outcome [7] | max response [8] 11.7% | max response [9] 1.05% | outcome [10]

COC(=O)c1ccc(O)cc1
inactive: Potency [1] | Potency [2] | Potency [3] | Potency [4] | max response [5] 1% | max response [6] 3.26% | outcome [7] | max response [8] 0.911% | outcome [9] | outcome [10]

CCOc1cc(NC(C)=O)ccc1C(=O)OC
inactive: Potency [1] | Potency [2] | Potency [3] | Potency [4] | max response [5] 3.11% | max response [6] 0.16% | outcome [7] | max response [8] 19.6% | max response [9] 0.0399% | outcome [10]

CC[N+](CC)(CC(=O)Nc1c(C)cccc1C)Cc1ccccc1
inactive: Potency [1] | Potency [2] | Potency [3] | max response [5] -0.938% | max response [6] 3.4% | outcome [7] | max response [8] -3.17% | max response [9] 1.97% | outcome [10]

COc1ccc(C(=O)NCc2ccc(OCCN(C)C)cc2)cc1OC
inactive: Potency [1] | Potency [2] | Potency [3] | Potency [4] | outcome [5] | max response [6] -0.933% | outcome [7] | max response [8] 3.28% | max response [9] -3.79% | outcome [10]

CC1CCN(CCCC(=O)c2ccc(F)cc2)CC1
inactive: Potency [1] | Potency [2] | Potency [3] | max response [5] -0.306% | max response [6] -0.532% | outcome [7] | max response [8] -11.3% | max response [9] -1.04% | outcome [10]

N[C@@H](Cc1ccc(O)cc1)C(=O)O
inactive: Potency [1] | Potency [2] | Potency [3] | Potency [4] | max response [5] 1.09% | max response [6] 3.89% | outcome [7] | max response [8] -4.34% | outcome [9] | outcome [10] inactive [at 9.27 µM]

CCN(CC)C(=O)c1cccc(C)c1
inactive: Potency [1] | Potency [2] | Potency [3] | Potency [4] | outcome [5] | max response [6] 0.224% | outcome [7] | max response [8] 13.2% | outcome [9] | outcome [10]

CC1CCc2cc(F)cc3c(=O)c(C(=O)O)cn1c23 (stereo not given)
inactive: Potency [1] | Potency [2] | Potency [3] | Potency [4] | outcome [5] | max response [6] -3.78% | outcome [7] | max response [8] -6.7% | max response [9] -1.98% | outcome [10]

CC(=O)Nc1cccc(O)c1
inactive: Potency [1] | Potency [2] | Potency [3] | Potency [4] | max response [5] -4.66% | max response [6] 4.09% | outcome [7] | max response [8] 0.376% | max response [9] 0.534% | outcome [10]

c1ccc2[nH]ccc2c1
inactive: Potency [1] | Potency [2] | Potency [3] | Potency [4] | max response [5] 4.59% | max response [6] -5.55% | outcome [7] | max response [8] -2.84% | outcome [9] | outcome [10]

CN/C(=C\[N+](=O)[O-])NCCSCc1csc(CN(C)C)n1
inactive: Potency [1] | Potency [2] | Potency [3] | Potency [4] | max response [5] -2.16% | max response [6] -19.8% | outcome [7] | max response [8] 8.03% | max response [9] 0.469% | outcome [10]

CN1CCN(C(=O)C2CCCCC2)CC1
inactive: Potency [1] | Potency [2] | Potency [3] | Potency [4] | outcome [5] | max response [6] -2.32% | outcome [7] | max response [8] -4.36% | max response [9] -7.73% | outcome [10]

COc1ccc2cc(CCC(C)=O)ccc2c1
inactive: Potency [1] | Potency [2] | Potency [3] | Potency [4] | outcome [5] | outcome [6] | outcome [7] | max response [8] -1.62% | max response [9] -0.0731% | outcome [10]

NC(N)=NCCN1CCCCCCC1
inactive: Potency [1] | Potency [2] | Potency [3] | Potency [4] | max response [5] -19.7% | max response [6] 0.733% | outcome [7] | max response [8] 18.1% | max response [9] 4.36% | outcome [10] inactive [at 0.588 µM]
